Compound activity (PubChem)
An excerpt weighted towards active compounds, which were near 5.7% of everything screened.
VP16 counter: inhibits Gal4-VP16 luciferase reporter, ROR gamma counter-screen; Drosophila S2 Gal4-VP16 UAS-luciferase, luminescence, 20 h; Potency, µM (top dose mostly 53.6 µM), for the others: at the top dose activity, negative = inhibition, most hits filed as inhibitors; 310,000 tested, 3.5% active;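 note: Gal4-VP16 expression switched on by copper sulfate through the metallothionein promoter; nearly all actives have a fitted effect of over 50% in size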
RORg inh: inhibitors of mouse ROR gamma transcriptional activity; P51450; Drosophila S2 Gal4-RORgamma UAS-luciferase reporter, 20 h; Potency, µM (doses to about 53.6 µM), for the others: top-dose activity change, negative = inhibition, actives largely listed as inhibitors; 310,000 tested, 5.4% active; note: nearly all actives have a fitted effect of over 60% in size
Target sequence (P51450 whole entry, looked up, the tested form may be a part): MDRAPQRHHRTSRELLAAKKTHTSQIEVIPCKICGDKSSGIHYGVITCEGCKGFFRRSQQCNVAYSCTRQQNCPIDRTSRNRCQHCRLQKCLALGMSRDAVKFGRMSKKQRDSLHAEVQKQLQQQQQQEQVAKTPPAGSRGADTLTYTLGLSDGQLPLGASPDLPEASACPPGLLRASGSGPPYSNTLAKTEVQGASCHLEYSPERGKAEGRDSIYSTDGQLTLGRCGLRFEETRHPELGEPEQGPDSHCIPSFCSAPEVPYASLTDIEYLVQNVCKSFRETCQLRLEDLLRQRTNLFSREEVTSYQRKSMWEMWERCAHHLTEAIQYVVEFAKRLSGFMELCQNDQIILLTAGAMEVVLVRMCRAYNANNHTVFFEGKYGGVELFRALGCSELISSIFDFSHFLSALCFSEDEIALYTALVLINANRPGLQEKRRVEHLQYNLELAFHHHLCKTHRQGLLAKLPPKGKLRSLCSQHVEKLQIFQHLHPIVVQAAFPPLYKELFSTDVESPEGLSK
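ROR gamma transcriptional activity was tracked as Gal4-UAS luciferase output in stably transfected Drosophila Schneider cells, with compound added 1 hr before 700 uM copper sulfate induction and a 20 hr ambient-temperature incubation.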
NPSR antagonist: antagonists of human neuropeptide S receptor cAMP signaling; Q6W5P4; CHO-NPSR cells, cAMP TR-FRET, antagonist mode; Potency, µM (doses to about 38.3 µM), for inactives: top-dose activity change, negative = inhibition, hits mostly inhibitors; 220,000 tested, 1% active; AID 1461; note: nearly all actives have a fitted effect of over 50% in size
B2AR arrestin: beta2AR (human) beta-arrestin recruitment activity. P07550. beta-arrestin recruitment to beta2AR, cell-based reporter. Potency, µM (doses to about 46.1 µM), for the others: at the top dose activation, most hits filed as activators. 330,000 tested, 0.02% active. AID 492947;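 note: 0% = DMSO controls and full agonism = EC100 isoproterenol or metaproterenol; nearly all actives have a fitted effect of over 65% in size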
An asterisk follows results filed as active; u = inconclusive; x = not tested or not shown; [ ] = dose if it differs, or a comment. Calls come from the whole dose curve; as a rule, active = well fitted curve in the direction sought with a large enough effect; inconclusive = small, poorly fitted or top-dose-only effect, or another doubt; inactive = no such curve, though single readings can be large; an effect the other way counts as inactive or inconclusive. Unless noted, % is set by controls: 0 for no effect and ±100 for the full control effect; potency is the fitted concentration of half-maximal effect.

SMILES	VP16 counter	RORg inh	NPSR antagonist	B2AR arrestin
O=C(NC(=S)NCc1cccnc1)c1cc(Br)ccc1Cl	u	22µM*	x	4%
CCOC(=O)C(=Cc1ccccc1)C(=O)OCC	13µM*	13µM*	x	x
O=C(COc1ccccc1)Nc1cccc(-c2nn[nH]n2)c1	0%	18%	x	-1%
CCOc1ccccc1NC(=O)/C=C/C(N)=O	5.6µM*	4.5µM*	-8%[46.1 µM]	0%
Cc1cccc(NC2=NC(=S)N(c3cccc(C(=O)O)c3)C23CCCCC3)c1	0%[10 µM]	3%	-7%	0%
Cc1ccc(OCc2n[nH]c(=S)n2Cc2ccccc2)cc1	6.3µM*	0.89µM*	u	0%
CC1=CC(C)(C)Nc2ccc(OC(=O)CN3C(=O)c4ccccc4C3=O)cc21	7.1µM*	4.5µM*	7.9µM*	-1%
CCCCN(CC)Cc1ccc(CNC(=S)Nc2ccc(C)cc2Cl)o1	-27%	16µM*	-19%	0%
COc1ccccc1NC(=O)CCC(=O)OCc1ccc(Cl)cc1	-7%	9%	7%	0%
CCOc1ccc(NC(=S)NCCCN2CCN(c3ccc(OC)cc3)CC2)cc1	u	5µM*	-24%	-1%
S=C(Nc1cccc(Cl)c1)N1CCN(Cc2ccccc2)CC1	u	10µM*	-14%	-1%
CCCCn1c(=O)[nH]c(=O)c2c1nc(-c1ccc([N+](=O)[O-])cc1)n2CC	0%	11%	x	-1%
O=C(NC1=NCCS1)c1cc(-c2cccs2)nc2ccccc12	u	25µM*	4%	0%
COc1ccc(/C=C/C(=O)NC(=S)Nc2ccccc2C(=O)NC2CCCCC2)cc1	-11%	14µM*	u	0%
C[C@@H]1OC(Oc2ccccc2-c2cc(=O)c3c(O)cc(O)c([C@@H]4O[C@H](CO)[C@@H](O)[C@H](O)[C@H]4O)c3o2)[C@H](O)[C@H](O)[C@H]1O (stereo partly drawn)	-4%	-17%	x	x
O=C(NCC1CCCO1)c1ccc(C(=O)NCC2CCCO2)cc1 (stereo not drawn)	3%	6%	-1%[46.1 µM]	0%
O=C(CSCc1ccc(Cl)cc1)Nc1nccs1	0%	14µM*	-9%[46.1 µM]	0%
COc1ccc(-c2cn3c4c(sc3n2)CCCC4)cc1	10µM*	11µM*	-13%[46.1 µM]	0%
COCCN1C(=O)N[C@@H](c2cccc(F)c2)C(C(=O)OC)=C1C	-15%	-3%	19%	0%
C/C(CC(=O)Nc1ccc(Cl)cc1Cl)=N\NC(N)=S	-7%	21%	-2%[46.1 µM]	0%
O=C(O)c1cccc(NC(=S)NCc2ccccc2)c1	-3%	-3%	-11%	0%
CC(=O)Nc1ccc(S(=O)(=O)NCCC(=O)NNC(=O)c2ccccc2O)cc1	x	x	x	0%
O=C(COc1ccc(Cl)cc1)Nc1nnc(-c2ccc3c(c2)CCCC3)o1	u	-75%	5%	0%
S=c1[nH]nc(-c2ccc3ccccc3n2)n1-c1cc(Cl)cc(Cl)c1	2.2µM*	0.79µM*	-58%	0%
COCCn1cnc2cc(C)c(C)cc21	13%	u	-2%[46.1 µM]	0%
SMILES	VP16 counter	RORg inh	NPSR antagonist	B2AR arrestin
C/C(=C\C(=O)c1ccc(Cl)cc1Cl)N(C)C	u	16µM*	5%	0%
COc1ccc(C)cc1NCc1cccc(OC)c1OC	14%	18µM*	-6%[46.1 µM]	0%
CC12CCC=CC1C(c1ccoc1)N(Cc1ccccc1)C2=O (stereo not drawn)	16%	16%	x	x
CC(C)[C@@H]1[C@H]2CC[C@H](C2)[C@H]1N	0%	19%	x	x
COc1ccccc1CNc1ccnc(-c2ccc(N(C)C)cc2)n1	14µM*	u	x	x
O=C(N/N=C\C=C\c1ccc2c(c1)OCO2)C1COc2cc3ccccc3cc2O1 (stereo not drawn)	u	7.1µM*	-16%[46.1 µM]	-1%
CC(=O)c1ccc(OC2C=CC(C#Cc3ccc(Br)cc3)OC2CO)cc1 (stereo not drawn)	0%[10 µM]	21%[10 µM]	x	x
CN(c1cccc(NC(=O)CN(c2ccc(F)cc2)S(C)(=O)=O)c1)S(C)(=O)=O	-4%	3%	5%	0%
CCOC(=O)c1cnc(-n2nc(C)cc2C)nc1NC1CCCC1	-3%	18%	1.3µM*	3%
O=C(c1ccco1)N1CCC2(CC1)CCN(c1ccccn1)CC2	-8%	8%	x	x
Cc1cc(C)c(OCCCn2ccnc2)c(C)c1	u	13µM*	x	-1%
COc1ccccc1OCCC(=O)OCC(=O)c1[nH]c(C)c(C(C)=O)c1C	u	14µM*	0%	-1%
CC(C)(CNC(=O)c1ccc(Br)o1)CNC(=O)c1ccc(Br)o1	x	x	x	-3%
Cc1ccc(S(=O)(=O)N(C)C)cc1NC(=S)NC12CC3CC(CC(C3)C1)C2	5.6µM*	5µM*	-10%[46.1 µM]	0%
